Results filed as inconclusive are left out. The source made the active and inactive calls. Calls follow the shape of the dose curve; as a rule, active = well fitted activation curve with a large enough effect; inconclusive = small, poorly fitted or top-dose-only effect; inactive = flat fitted curve, though single readings scatter.

For this assay, the target named is Nuclear receptor subfamily 1 group I member 2 (Homo sapiens) (UniProt O75469). In words: Dual reporter qHTS for agonist of Pregnane X Receptor (hPXR) against the NCATS DSHEA and TCM libraries: Luminescence readout (AID 1920059). To be noted: hPXR dual reporter cells, luciferase luminescence agonist; series mostly up to 40 µM. In short, it runs like this: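 Luminescent PXR reporter read (ONE-Glo) after a CellTiter-Fluor viability read, following 24 h, 37C treatment of HepG2 cells stably carrying hPXR-Luc.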
Chain of Nuclear receptor subfamily 1 group I member 2 (Homo sapiens) (O75469 whole entry, looked up): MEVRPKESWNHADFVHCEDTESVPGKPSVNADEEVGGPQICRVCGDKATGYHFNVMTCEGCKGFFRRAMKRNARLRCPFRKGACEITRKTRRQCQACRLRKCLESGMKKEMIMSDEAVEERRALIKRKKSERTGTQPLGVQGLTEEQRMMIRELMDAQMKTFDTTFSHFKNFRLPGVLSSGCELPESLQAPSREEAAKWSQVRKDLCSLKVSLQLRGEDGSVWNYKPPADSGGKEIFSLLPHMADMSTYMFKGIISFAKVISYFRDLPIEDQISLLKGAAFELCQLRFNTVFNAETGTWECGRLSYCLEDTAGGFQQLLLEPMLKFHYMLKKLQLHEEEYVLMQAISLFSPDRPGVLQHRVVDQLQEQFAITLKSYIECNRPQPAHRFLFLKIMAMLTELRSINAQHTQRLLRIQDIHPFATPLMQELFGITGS
A general note: qHTS replaces the single test concentration by a dilution series.
As for `O=c1ccc2ccccc2o1`, the compound was called inactive. Take `C/C=C/c1ccc(OC)cc1`: the compound was called inactive. The result for `C=CCc1ccc(O)c(OC)c1` reads “inactive”; that for `Nc1ccc(C(=O)O)cc1`, “inactive”; that for `Nc1nc2ncc(CNc3ccc(C(=O)N[C@@H](CCC(=O)O)C(=O)O)cc3)nc2c(=O)[nH]1`, “inactive”.

The record behind these values is PubChem BioAssay (NCATS).
